# According to PubChem BioAssay (NCI):
# The panel holds about 83,000 compounds, 20% with a hit somewhere; the sample as a whole holds those more often.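 For each line, cells grew in 96-well plates with the test compound present at a single concentration for 48 hours.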 Activity calls are given as the source filed them. Rule for the calls: active = growth percent below 10; inactive = the rest.
# Tested on: HL-60(TB) leukemia
# Experiment: NCI-60 one-dose screen, 48 h (100 = growth as untreated, 0 = no growth, -100 = all killed)
# Conditions: 10 µM unless noted
row,Structure (SMILES),growth
1,COC(=O)CNC(=O)[C@]12CCC(C)(C)C[C@H]1C1=CC[C@@H]3[C@@]4(C)Cc5c([nH]c6ccccc56)C(C)(C)[C@@H]4CC[C@@]3(C)[C@]1(C)CC2,76.9% (inactive)
2,O=C1CSC(c2c(Cl)cccc2Cl)N1c1nc(Cl)cc(=O)[nH]1 (stereo not given),161% (inactive)
3,CCCCN=C(N)c1ccc(OCCSCCOc2ccc(C(N)=NCCCC)cc2)cc1,38.8% (inactive)
4,CCCCn1c2cc(OCc3cn(-c4ccc(Cl)cc4)nn3)ccc2c2ccnc(C)c21,-46.5% (active)
5,COc1ccc(-c2nnc(SCC(=O)Nc3ccc(C(=O)/C=C/c4ccc(Cl)cc4)cc3)o2)cc1OC,93.1% (inactive)
6,O=C(Nc1cccc2cccnc12)c1cc(C(=O)c2ccc(Cl)cc2)n2ccc(-c3ccncc3)cc12,125% (inactive)
7,O=C(CCC(=O)c1nc2ncccc2[nH]1)NN1C(=O)CSC1c1ccc(Cl)cc1 (stereo not given),99.6% (inactive)
8,CNC(=O)c1cc(Oc2ccc3nc(NC(=O)Nc4ccc(N5CCC(N(C)C)CC5)cc4)sc3c2)ccn1,77.1% (inactive)
9,CCCCN(CCCC)c1ccc(C(=N)c2ccc(N(C)C)cc2)cc1,-55.1% (active)
10,O=c1cc(C(F)(F)F)[nH]c(=S)[nH]1,94.1% (inactive)
11,CN1CCN(C(=O)c2c3c(n4ccccc24)C(=O)c2ncccc2C3=O)CC1,53.4% (inactive)
12,Cc1ccc(S(=O)(=O)OC[C@@]2(C)CC[C@]3(C)CC[C@]4(C)C(=C3C2)C=C[C@@H]2[C@@]3(C)CCCNC(C)(C)[C@@H]3CC[C@]24C)cc1,-58.4% (active)
13,CC(=Nc1ccccc1)C1=C(O)C(Cc2cccc(F)c2)NC1=O (stereo not given),-15.2% (active)
14,O=C1c2cc3c(cc2-c2c1c1ccc(Cl)cc1c(=O)n2CCCN1CCOCC1)OCO3,16.7% (inactive)
15,Cc1ccc(-c2n[nH]c(=O)c3noc(-c4ccc(C)cc4)c23)cc1,6.11% (active)
16,N#Cc1c(-c2ccccc2)cc(-c2ccccc2)n(CCCC(=O)NO)c1=O,10.2% (inactive)
17,S=C1SCN(Cc2ccccc2)CN1Cc1ccco1,32% (inactive)
18,Cc1cc2c(C(C)C)c(O)c(O)c(C=NCc3ccoc3)c2c(O)c1-c1c(C)cc2c(C(C)C)c(O)c(O)c(C=NCc3ccco3)c2c1O,9.25% (active)
19,CCc1ccc(OC(=O)CCl)cc1,102% (inactive)
20,COc1cc(-c2nc(N3CCN(C)CC3)c3ccccc3n2)cc(OC)c1OC,67% (inactive)
21,Cn1cc(-c2nc(-c3c[nH]c4ccncc34)cs2)c2cc(Br)ccc21,-61.4% (active)
22,COc1cc(-c2cc(/C=C/C(C)=O)[nH]n2)cc(OC)c1OC,66.7% (inactive)
23,Ic1ccc(SSc2ccc(I)cc2)cc1,80.4% (inactive)
24,CCOC(=O)c1nc(Nc2cc(C)[nH]n2)c2ccccc2n1,106% (inactive)
25,Brc1ccc(-c2nn(-c3ccccc3)cc2-c2nn[nH]n2)s1,103% (inactive)
